# Reference: the supplement of paper PMC10338343
# ± gives the standard deviation.
# System: MILI (PIWIL2) piRISC loaded with piRNA #1 (26 nt)
# Test: pre-steady-state target cleavage rate (min^-1); guide: piRNA #1 5'p-UGAGGUAGUAGGUUGUAUAGUAUCCA; MIWI and MILI are mouse PIWI proteins and EfPiwi is from a freshwater sponge; tags in brackets are library labels; higher = faster piRNA-guided slicing of the target
# Conditions: auxiliary factor: 500 nM mouse GTSF1
# How it was run: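 In Cleave-'n-Seq, a transcribed, DNA-blocked target RNA library (0.1 nM) was combined with 1 nM active affinity-purified piRISC bearing one synthetic guide, with or without 500 nM GTSF1 partner protein. Reactions ran in HEPES–potassium acetate buffer at 33 °C for 0–8 or 0–960 min. Uncleaved targets were sequenced and normalised to depth and to weakly complementary targets, three trials were pooled, and k3 was capped at 0.0001 min^-1. The pre-steady-state cleavage rate was obtained by fitting a burst-and-steady-state model.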
row,Sequence,pre-steady-state target cleavage rate
1,GGAGACCUAUGAAUACAACCUACUAGCCUCA,0.00742 ± 0.0038
2,GGAGUGGAUACUAAACAACCUACUAGCUCA,0.0437 ± 0.0085
3,GGAGACGAUACUAUACAACCUACUACCUUA,0.228 ± 0.027
4,GGAGACCUAUGUAUACAACCUACUUGCUCA,0.0104 ± 0.0037
5,GGAGACCUAUCUAUAGAAGCUACUACCUCA,0.143 ± 0.019
6,GGAGACCUAACUAUACAACCUACUAACUCA,0.1 ± 0.03
7,GGAGACCUAACUAUACAAGCUACUAGCUCA,0.159 ± 0.042
8,GGAGACGAUACUAUACAAGGUACUACCUCA,0.0884 ± 0.013
9,GGAGACCUAAGAUUACAACCUACUACCUCA,0.0144 ± 0.0043
10,GGAGACCUAUGAUAACAACCUACUACCUUCA,0.00428 ± 0.0025
11,GGAGACCUAUGUAUACAACCUACUACCCCA,0.045 ± 0.011
12,GGAGACCUAUGAAAACAAGCUACUACCUCA,0.00917 ± 0.0021
13,GGAGACCUUUCUAUUCAACCUACUACCUCA,0.0926 ± 0.012
14,GGAGUGGAAACUAUUCAACCUACUACCUCA,0.192 ± 0.017
15,GGAGACCUAUGAAUACUACCUACUUCCUCA,0.0037 ± 0.0024
16,GGAGACCUAUCUAUACAAGCUUCUACCUCA,0.0321 ± 0.0061
17,GGAGACCUAUGUAUACAACCGACUACCUCA,0.00448 ± 0.0021
18,GGAGACGAUACUAUACAACCUACUACGCUCA,0.19 ± 0.02
19,GGAGACCUUACUAUUCAACCUAGUACCUCA,0.0486 ± 0.011
20,GGAGACCUUACUAAACAACCUUCUACCUCA,0.00652 ± 0.0027

row,Sequence,pre-steady-state target cleavage rate
1,GGAGACGAAACUAUACAACGUACUACCUCA,0.0174 ± 0.0054
2,GGAGACCUAUGAUUACAACCUACUAACCUCA,0.0091 ± 0.0025
3,GGAGACCUAUGAAUACAACGUACAACCUCA,0.00489 ± 0.0026
4,GGAGACCUAUGUAUACAACCUACUACCGUCA,0.0528 ± 0.0094
5,GGAGACCUUACAAUACAACCUACAACCUCA,0.111 ± 0.011
6,GGAGACCUAUCUAUACAACCUUCUUCCUCA,0.00365 ± 0.0029
7,GGAGACCUAUGAUAUGUACUCUACUACCUCA,< 0.0001
8,GGAGACCUAUGAAUACAACCUUCUACCUCA,0.00275 ± 0.0024
9,GGAGACCUAUGAAUACAACCUACUACUCUCA,0.00959 ± 0.002
10,GGAGACCUAUGAUAACAACCUACUUACCUCA,0.00599 ± 0.0021
11,GGAGACCUAACUGUACAACCUACUACCUCA,0.0814 ± 0.024
12,GGAGACCUAUCUAUACAACCUAGCUACCUCA,0.0218 ± 0.0062
13,GGAGACGAUAGUAUACUACCUACUACCUCA,0.148 ± 0.012
14,GGAGACCUAUCUAUACUACCUACUAGCUCA,0.0698 ± 0.014
15,GGAGACCUUACUAUACAACCUACAACGUCA,0.0109 ± 0.0043
16,GGAGACCUAUGAUAACAACCUACUGACCUCA,0.00368 ± 0.0025
17,GGAGACCUAUCAAUACAACCUUCUACCUCA,0.00474 ± 0.0027
18,GGAGACCUAUGAUAACAACCUACUACCUCCA,0.00565 ± 0.0022
19,GGAGAGGAUACUAUACAACCUACUACAUCA,0.0431 ± 0.0077
20,GGAGACCUAUGAUAUGUACCUACUACGAGA [g5:g13:cont:t1A],< 0.0001
